The structures appear in SMILES notation.

40 compounds from the supplement of paper PMC4206467 can be followed below.

The assay has as its system Perkinsus marinus PRA240. Nature of the assay: ATP content (proliferation) relative to DMSO control; higher = more parasite growth (less inhibition). The following applies: 20 µM; 4 days. How it is done:
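Perkinsus marinus PRA240 trophozoites (2-5x10^6 cells/ml, 100 µl, 96-well) were exposed once to MMV Malaria Box compounds at 20 µM (0.1% DMSO) in triplicate. ATP content (ATPlite bioluminescence) was read at day 4 post-exposure and normalised to DMSO + cells control wells (100% activity). Compounds were identified by joining plate and well to the Malaria Box list.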
Regarding `Clc1ccc2[nH]c3c(NCCCN4CCOCC4)ncnc3c2c1`, the ATP content is 163%.

With `OC1CCCCC1C1(NC(=S)Nc2ccccc2)CCCCC1` (stereo not given), the ATP content is 127%.

For the compound `COc1ccc(CCN2C(=O)c3[nH]nc(-c4cc(Cl)c(C)cc4O)c3C2c2ccccc2F)cc1` (stereo not given), the ATP content came out at 91.4%.

In turn, `Cc1ccc(OCCCCCCNCCO)c(C)c1` showed an ATP content of 164%.

In turn, `COc1ccc(N2CCN(C(CNC(=O)C3CCCCC3)c3ccc4c(c3)OCO4)CC2)cc1` (stereo not given) returned an ATP content of 114%.

Consider `CCOc1cc2c(cc1OCC)C(c1cc(C)c(O)c(C)c1)NCC2` (stereo not given), for which the ATP content came to 133%.

In the case of `O=C(NCc1ccco1)C1CCN(S(=O)(=O)c2ccc(Cl)cc2)CC1`, the ATP content worked out at 89.8%.

Regarding `COc1ccc(CCn2c(=N)c(C(=O)NCc3cccnc3)cc3c(=O)n4cccc(C)c4nc32)cc1`, the ATP content stood at 140%.

For `O=C(Nc1ccsc1C(=O)NC1CCCCC1)c1ccc(F)cc1`, the ATP content amounted to 90%.

Take `Cc1nc2ccccc2c(O)c1CC=C(Cl)Cl`: the ATP content was found to be 50.4%.

For `COc1nc(Nc2ccc(C(C)C)cc2)nc(OC)n1`, the ATP content came to 125%.

In turn, `Cc1sc2ncnc(Sc3nc4ccccc4[nH]3)c2c1C` gave an ATP content of 131%.

The compound `Cc1ccc(F)cc1NC(=O)c1cc(Cl)ccc1Nc1ccccc1` came in with an ATP content of 113%.

Regarding `CCCCCCC(O)(c1ccc(F)cc1)C(CN1CCOCC1)c1ccccc1` (stereo not given), the ATP content is 127%.

The compound `Cc1c(C)n(Cc2ccc(F)cc2)c2ccc(C(=O)NCc3ccco3)cc12` showed an ATP content of 111%.

As for `COc1ccc(Nc2nc(NCc3ccccc3)c3ccccc3n2)cc1`, the ATP content worked out at 103%.

Regarding `CCN(Cc1ccccc1)C1CCN(Cc2cc(Br)ccc2O)CC1`, the ATP content turned out to be 171%.

Turning to `CCOc1ccccc1CN1CCc2nc3cc(C(C)(C)C)nn3c(O)c2C1`, the ATP content was 51.7%.

Consider `Cc1ccc(-c2cc(C(=O)Nc3ccc(S(=O)(=O)N4CCCCC4)cc3)[nH]n2)c(O)c1`, for which the ATP content was found to be 104%.

Compound `CCOC(=O)c1cnc2ccc(OC)cc2c1Nc1ccc(N2CCN(C)CC2)cc1` came in with an ATP content of 106%.

For `CCOc1cccc2sc(N(Cc3cccnc3)C(=O)C3CCCCC3)nc12`, the ATP content stood at 79.5%.

The compound `CC(C)(C)c1ccc(C(=O)Nc2nc3ccccc3s2)cc1` came in with an ATP content of 57%.

The compound `CN1CCN(c2ncnc3c2[nH]c2ccc(Cl)cc23)CC1` showed an ATP content of 111%.

Compound `CCC(C)NCC(O)(c1ccc(Cl)cc1)c1ccc(Cl)cc1` (stereo not given) returned an ATP content of 78.7%.

`Cc1ccc(NC(=O)Nc2cccc(Cl)c2)cc1F` registered an ATP content of 85%.

For `CCCCCCn1c(=N)n(CC(O)COc2cccc(C)c2)c2ccccc21` (stereo not given), the ATP content worked out at 96.7%.

Take `COc1ccc(Nc2cc(C)nc(NCc3ccccc3)n2)cc1`: the ATP content came out at 93.8%.

Regarding `COc1ccc(C(=O)NC(c2ccc(Cl)cc2Cl)c2cc(Cl)c3cccnc3c2O)cc1` (stereo not given), the ATP content was 96.4%.

With `Cc1ccnc(NC(c2cccc(OCc3ccccc3)c2)c2ccc3cccnc3c2O)c1` (stereo not given), the ATP content stood at 57.2%.

`Cc1ccc(Nc2nc(N)c3ccccc3n2)cc1Cl` had an ATP content of 4.69%.

Turning to `COc1cc(C(=O)Nc2ccc(-c3nc4ccccc4[nH]3)cc2)cc(OC)c1OC`, the ATP content turned out to be 124%.

On to `COc1cccc(C(=O)NC(c2ccc(C)cc2)c2cc(Cl)c3cccnc3c2O)c1` (stereo not given), for which the ATP content was 39.5%.

The compound `O=C(c1ccccc1F)N(Cc1ccc(Cl)cc1)c1ccccn1` came in with an ATP content of 59%.

Take `CC(NCc1ccccc1)c1cc(Cl)ccc1O` (stereo not given): the ATP content was 85.9%.

`O=C(NNc1cc(N2CCCC2)nc(N2CCCC2)n1)c1ccccc1` displayed an ATP content of 101%.

`O=C(CCc1ccccc1)c1ccccc1OCC(O)CN1CCCCC1` (stereo not given) came in with an ATP content of 62.3%.

In the case of `OC1=C2C(=Nc3ccccc3SC2c2ccc(Br)cc2)c2ccccc21` (stereo not given), the ATP content is 45.9%.

As to `OC(CNCc1ccccc1)Cn1c2ccccc2c2ccccc21` (stereo not given), the ATP content turned out to be 105%.

`CN1C=C(c2ccc3ccccc3n2)C(c2c[nH]c3ccccc23)c2ccccc21` (stereo not given) came in with an ATP content of 108%.

Consider `CCN(CC)CCn1c(=N)n(CC(O)c2ccc(Cl)c(Cl)c2)c2ccccc21` (stereo not given), for which the ATP content came out at 110%.
